# JMJD2A Tudor inh: qHTS Assay for Inhibitors of JMJD2A-Tudor Domain | AlphaScreen JMJD2A-Tudor / H3K4me3 peptide binding | Lysine-specific demethylase 4A (Homo sapiens), O75164 | actives 4.4% (n = 390,000) | Potency, µM (doses to about 114 µM), without a hit: top-dose activity change, negative = inhibition, most hits filed as inhibitors; note: % is set by controls: 0 for no effect and ±100 for the full control effect; nearly all actives have a fitted effect of over 50% in size
# ALOX12 inh: Primary qHTS assay for inhibitors of human arachidonate 12S-lipoxygenase (ALOX12): Round 2 | Polyunsaturated fatty acid lipoxygenase ALOX12 (Homo sapiens), P18054 | purified 12hLO, xylenol orange hydroperoxide absorbance | Potency, µM (series often up to 108 µM), for inactives: at the top dose activity change, negative = inhibition, actives largely listed as inhibitors | actives 1.1% (n = 580,000) | AID 1671190, 2021; note: % is set by controls: 0 for no effect and ±100 for the full control effect
#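 Hydroperoxide product was detected by ferrous iron/xylenol orange as the 573 to 405 nm absorbance ratio. Arachidonic acid at 40 uM (final) was turned over for 30 min at room temperature by 150 nM human 12hLO, pH 7.0 Hepes buffer, after 15 min compound preincubation.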
# G9a block: qHTS Assay for Inhibitors of Histone Lysine Methyltransferase G9a; G9a H3K9 monomethylation, AlphaScreen, 2 h; actives 8.8% (n = 350,000); Histone-lysine N-methyltransferase EHMT2 (Homo sapiens), Q96KQ7; Potency, µM (titrated, usually from 102 µM), without a hit: at the highest dose activity, negative = inhibition, actives largely listed as inhibitors; note: % is set by controls: 0 for no effect and ±100 for the full control effect; nearly all actives have a fitted effect of over 75% in size
#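 Methyltransferase reactions run at room temperature for 2 h (20 nM enzyme, 500 nM biotin-H3K9 peptide, 20 uM SAM) after a 15 min compound preincubation; product detected by AlphaScreen beads and anti-H3K9me1 antibody.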
# BAZ2B inh: qHTS Assay for Inhibitors of BAZ2B | Bromodomain adjacent to zinc finger domain protein 2B (Homo sapiens), Q9UIF8 | AlphaScreen BAZ2B-H3K14Ac peptide displacement | Potency, µM (titrated, usually from 114 µM), for the others: at the highest dose activity change, negative = inhibition, hits mostly inhibitors | actives 4.4% (n = 360,000); note: % is set by controls: 0 for no effect and ±100 for the full control effect; nearly all actives have a fitted effect of over 60% in size
#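 AlphaScreen displacement of biotin-H3(5-23)K14Ac peptide (50 nM final) from BAZ2B (50 nM final) in PBS pH 7.4, 0.01% Tween-20; complex preformed 30 min RT, then compounds (top 110 uM) 30 min RT, beads 20 min dark.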
# HP1b chromo inh: HTS for Inhibitors of HP1-beta Chromodomain Interactions with Methylated Histone Tails | AID 540317, 2011 | actives 0.56% (n = 390,000) | Potency, µM (series often up to 114 µM), for inactives: top-dose activity change, negative = inhibition, most hits filed as inhibitors | AlphaScreen HP1-beta / biotin-H3K9me3 peptide binding; note: nearly all actives have a fitted effect of over 70% in size
#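 AlphaScreen: HP1-beta (50 nM) preformed 30 min with biotin-H3(1-18)K9me3 peptide (50 nM) in PBS pH 7.4, 0.01% Tween-20. Compound added for 30 min at RT, then streptavidin donor/nickel chelate acceptor beads (10 ug/mL) for 30 min.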
# Sfp inh: qHTS Assay for Inhibitors of Bacillus subtilis Sfp phosphopantetheinyl transferase (PPTase) | 4'-phosphopantetheinyl transferase ffp (Bacillus subtilis), Q9F4F7 | Biochemical Sfp PPTase activity, qHTS | Potency, µM, inactives show largest response in the series, negative = inhibition, usual class: inhibitors | actives 3.5% (n = 310,000);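 note: the enzyme is Sfp with the accession as filed and its product quenches rhodamine fluorescence; 0% = enzyme reaction without inhibitor and -100% = no enzyme wells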
#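 Fluorescence-quenching assay with 15 nM Sfp, 5 uM rhodamine-CoA and 12.5 uM BHQ-2-labelled ybbR peptide in pH 7.6 Hepes/MgCl2 buffer. Enzyme was pre-incubated with compound for 15 min at room temperature. Rate was taken from the 30-min fluorescence change (525/598 nm).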
# The depositor's hits bear a star; ? = inconclusive; · = no result shown; ! = a repeat was not active; [ ] = remark or other dose. The list is not random: actives were taken first. Their share in the collection is about 8.7%. Calls come from the whole dose curve; as a rule, active = well fitted curve in the direction sought with a large enough effect; inconclusive = small, poorly fitted or top-dose-only effect, or another doubt; inactive = no such curve, though single readings can be large; an effect the other way counts as inactive or inconclusive. Potency is the fitted concentration of half-maximal effect.
SMILES,JMJD2A Tudor inh,ALOX12 inh,G9a block,BAZ2B inh,HP1b chromo inh,Sfp inh
CC(O)C(=O)O (centres undefined),·,·,-18.5%[59 µM],·,·,16.3%
CCN(CC)CCOc1ccc2c(c1)C(=O)c1cc(OCCN(CC)CC)ccc1-2,·,22.4µM*!,-43.5%[2.33 µM],·,·,11.4%
CC[C@@H](C)[C@H](NC(=O)[C@H](C)n1nnc2ccccc2c1=O)C(=O)O,·,3.1%,·,·,·,·
O=C(Nc1ccc(C(=O)Nc2ccc(C(=O)Nc3ccc(S(=O)(=O)O)c4cc(S(=O)(=O)O)cc(S(=O)(=O)O)c34)cc2)cc1)Nc1ccc(C(=O)Nc2ccc(C(=O)Nc3ccc(S(=O)(=O)O)c4cc(S(=O)(=O)O)cc(S(=O)(=O)O)c34)cc2)cc1,·,-0.7%,1.26µM*,·,·,?
CC(=O)/C(=N/Nc1ccccc1C)N1CCOCC1,56.2µM*,-22.6%,1µM*,-1.9%,0.8%,5.2%
CCCOC(=O)C1=C(C)NC2=C(C(=O)CCC2)C1c1ccc(N(C)C)cc1 (centres undefined),-31.5%,-28.5%,39.8µM*,-50.6%,-7.4%,17.3%
Cc1ccc(-c2nc3cnccn3c2NCCC(=O)N2CCCCC2)cc1,·,-26.6%,·,·,·,·
Cc1oc(=O)c(NC(=O)c2ccccc2)cc1C(=O)c1ccccc1,-24.8%,?,·,-5.7%,22.7%,15.8µM*
O=C(Nc1ccccc1)N[C@H]1CO[C@H]2[C@@H]1OC[C@H]2OC(=O)Nc1ccccc1,·,3.9%[176 µM],·,·,·,·
CC1=C[C@@H](CNC(=O)C(=O)O)[C@H](C(C)C)C[C@H]1CC(=O)O,·,-17.9%[176 µM],·,·,·,·
Cc1ccc(CNC(=O)c2ccc(CS(=O)Cc3ccc(C)cc3)o2)cc1 (centres undefined),·,7.7%,·,·,·,·
COCCN(CCOC)S(=O)(=O)c1ccc(C(=O)Nc2ccc([N+](=O)[O-])cc2OC)cc1,-17.1%,0.0%,3.9%,-11.4%,37.3%,44.7µM*
CN(C)NC(=S)NC1(C)CCS(=O)(=O)C1 (centres undefined),-12.8%,3.2%,-132.4%[59 µM],?,11.3%,89.1µM*
CC(C)Cc1nnc(NC(=O)c2nn(Cc3ccccc3)c(=O)c3ccccc23)s1,·,29.8%,·,·,·,·
COC(=O)c1c(NC(=O)C(=O)N2CCCC2)sc2c1CC(C)(C)OC2,-5.3%,3.1%,34.4%,-0.3%,64.6%,2.0%
Cc1ccccc1OCC(O)Cn1c(SC(C)C)nc2c1c(=O)[nH]c(=O)n2C (centres undefined),?,?,3.55µM*,-27.1%,-11.7%,56.2µM*
O=C(Nc1sc2c(c1C(=O)O)CCC2)c1ccccc1Cl,?,-5.5%,8.2%[0.501 µM],2.7%,7.5%,18.5%
COCCOC1CCOC2(CCN(C(=O)Cn3c(=O)oc4ccccc43)CC2)C1 (centres undefined),·,10.3%,·,·,·,·
C#CCOCCOCCOCCNc1nc(N2CCN(C(=O)[C@H](CCC(=O)O)n3cc(CN)nn3)CC2)nc(N2CCN(C(=O)[C@H](CCCCN)n3cc([C@@H](N)CC(N)=O)nn3)CC2)n1,56.2µM*,-10.8%,·,·,46.0%,·
COc1ccc(-c2sc3ccc(OC)cc3c2-c2ccc(OCCN3CCOCC3)cc2)cc1,?,·,·,·,-11.2%,·
O=C1CCN(C(=O)c2ccccc2)CCCC(C(=O)N2CCc3ccccc32)CCN1 (centres undefined),·,-0.8%,·,·,·,·
CN1CCC(Oc2ccccc2Sc2ccc(C(F)(F)F)cc2)CC1,?,?,?,79.4µM*,11.1%,-25.4%
CSc1ccccc1NC(=O)CN(C)Cc1c(O)ccc2ccccc12,56.2µM*,5.01µM*,2.24µM*,?,-11.5%,-5.7%
CN(CC(=O)NCc1ccccc1)Cc1ccc(Cl)cc1,-5.0%,11.7%,-8.4%,-1.1%,26.2%,10.6%
CC(=O)c1cccc(S(=O)(=O)NC2CCSc3ccccc32)c1 (centres undefined),?,?,28.2µM*,-15.9%,12.1%,6.3%
SMILES,JMJD2A Tudor inh,ALOX12 inh,G9a block,BAZ2B inh,HP1b chromo inh,Sfp inh
CC(=O)N(/N=C1/C(=O)Nc2ccccc21)c1ccccc1,?,-4.2%,14.1µM*,-36.9%,?,-19.3%
Nc1ccn(C2OC(CO)C(O)C2O)c(=O)n1 (centres undefined),·,-12.6%,·,·,·,10.0%
COc1ccc2nc([C@H]3CCN(Cc4ccc5c(c4)OCO5)C3)[nH]c2c1,·,-11.0%[176 µM],·,·,·,·
O=C(CN1CCN(c2ccc(F)cc2)CC1)c1ccc2c(c1)OCO2,-28.3%,7.0%,31.6µM*,-24.5%,30.7%,-21.1%
O=C(Nc1nccs1)C1CC(=O)N(c2n[nH]c3ccccc23)C1 (centres undefined),·,8.7%,·,·,·,·
CC1CCCC(NC(=O)COC(=O)COc2ccc(Cl)cc2)C1C (centres undefined),-17.0%,17.1%,12.3%,11.6%,34.0%,6.4%
CCOC(=O)c1ccc(NC(=O)c2noc3c2CCCC3)cc1,6.8%,-6.1%,-6.5%[59 µM],29.6%[57.1 µM],55.7%,·
CC(NC(=O)/C(=C\c1ccco1)NC(=O)c1ccco1)C(=O)O (centres undefined),-4.9%,-5.5%,35.5µM*,-3.4%,41.3%,-13.3%
O=C1/C(=C\c2ccc(Cl)c(Cl)c2)CN(C(=O)CCN2CCOCC2)C/C1=C/c1ccc(Cl)c(Cl)c1,35.5µM*,?,·,·,-32.6%,·
CCN(CC)S(=O)(=O)c1cc(NC(=O)c2ccccc2OCc2c(C)noc2C)ccc1C,89.1µM*,0.8%,·,·,26.5%,·
COc1ccc(C2C(C#N)=C(N)Oc3n[nH]c(C)c32)cc1Cn1nc(C)c([N+](=O)[O-])c1C (centres undefined),-30.4%,0.0%,10µM*,-8.3%,8.0%,-10.2%
O=C(O)c1cc2nc(-c3cccs3)cc(C(F)(F)F)n2n1,-33.6%,-15.7%,70.8µM*,50.1µM*,20.1%,3.0%
COC(=O)C1=C(C)N(Cc2ccc(Br)cc2)C(=S)NC1c1ccccc1 (centres undefined),·,39.8µM*,·,·,·,·
CCC(C)c1ccc(Nc2nc(-c3ccc(S(=O)(=O)N4CCCC4)cc3)cs2)cc1 (centres undefined),·,-0.4%,·,·,·,·
CCn1c(CCCCc2n[nH]c(=S)n2CC)n[nH]c1=S,4.47µM*,-28.4%,20µM*,-29.4%,?,-27.9%
COc1cccc(-c2nn(-c3ccccc3)cc2C(=O)NCC(=O)O)c1,-6.9%,?,50.1µM*,10.4%,37.7%,-9.3%
FC(F)(F)c1ccc(=S)[nH]c1,·,5.01µM*,·,·,·,·
O=C(CSC(=S)N1CCOCC1)c1cc2ccccc2oc1=O,-29.9%,·,70.8µM*,-23.7%,-3.4%,-3.6%

# Source: PubChem BioAssay (National Center for Advancing Translational Sciences (NCATS))
